Paper PMC7862700, “An all-to-all approach to the identification of sequence-specific readers for epigenetic DNA modifications on cytosine”

molecular target: T1, EHF (Homo sapiens, UniProt Q9NZC4 1-300); assay: DAPPL (digital affinity profiling via proximity ligation, sequencing); 10 mM Tris-HCl pH 7.5, 50 mM NaCl, 1 mM DTT, 4% glycerol, room temperature, 30 min; GST-TFs on glutathione beads, 16-mer random dsDNA library, 0.1% formaldehyde crosslink after washing; high values mean tight binding; details: protein: recombinant; tags: N-terminal GST; dsDNA, one strand shown
T1 sequence: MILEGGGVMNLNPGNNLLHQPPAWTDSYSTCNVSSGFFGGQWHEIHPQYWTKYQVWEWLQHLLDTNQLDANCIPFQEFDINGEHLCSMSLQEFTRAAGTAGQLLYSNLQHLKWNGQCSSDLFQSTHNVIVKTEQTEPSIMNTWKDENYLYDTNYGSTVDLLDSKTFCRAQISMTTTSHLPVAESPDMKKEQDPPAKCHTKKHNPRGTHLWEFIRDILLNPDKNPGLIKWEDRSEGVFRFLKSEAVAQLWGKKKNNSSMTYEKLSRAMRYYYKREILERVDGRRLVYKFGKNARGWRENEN
Outline: (§1)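 Binding signal is defined as a hexamer's read frequency for one factor over its frequency for the tag-only sample. To obtain reads, GST-fused human transcription factors were expressed in yeast, captured on glutathione beads, barcoded with DNA and pooled with that sample. Pools met 200 nmole of a 16-mer random double-stranded DNA library in Tris/NaCl/DTT/glycerol buffer for 30 min at room temperature before washing, 0.1% formaldehyde crosslinking, proximity ligation (BsaI/T4 ligase, 1 h, 37 °C), PCR and Illumina NextSeq500 sequencing.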

| Sequence | binding signal |
| --- | --- |
| TTTTCC | 1.76 fold enrichment (6-mer frequency, TF over GST control) |
| CGATTA | 1.11 fold enrichment (6-mer frequency, TF over GST control) |
| TATTTT | 1.44 fold enrichment (6-mer frequency, TF over GST control) |
| TCCTCG | 1.56 fold enrichment (6-mer frequency, TF over GST control) |
| GTTGCT | 1.35 fold enrichment (6-mer frequency, TF over GST control) |
| TCCGCC | 1.73 fold enrichment (6-mer frequency, TF over GST control) |
| TCTCTG | 1.62 fold enrichment (6-mer frequency, TF over GST control) |
| TTTAAC | 1.1 fold enrichment (6-mer frequency, TF over GST control) |
| ATTGCA | 1.14 fold enrichment (6-mer frequency, TF over GST control) |
| ACGTCT | 1.13 fold enrichment (6-mer frequency, TF over GST control) |
| TCTACT | 1.35 fold enrichment (6-mer frequency, TF over GST control) |
| TCATCC | 1.38 fold enrichment (6-mer frequency, TF over GST control) |
| TATCGA | 1.35 fold enrichment (6-mer frequency, TF over GST control) |
| CTACTC | 1.38 fold enrichment (6-mer frequency, TF over GST control) |
| AATTAC | 1.33 fold enrichment (6-mer frequency, TF over GST control) |
| TCTGGC | 1.22 fold enrichment (6-mer frequency, TF over GST control) |
| CCCGAC | 1.31 fold enrichment (6-mer frequency, TF over GST control) |
| CAAGAT | 1.04 fold enrichment (6-mer frequency, TF over GST control) |
| TTAGCA | 1.21 fold enrichment (6-mer frequency, TF over GST control) |
| CATTTG | 1.27 fold enrichment (6-mer frequency, TF over GST control) |

| Sequence | binding signal |
| --- | --- |
| TCTTCT | 1.14 fold enrichment (6-mer frequency, TF over GST control) |
| AATCCT | 1.33 fold enrichment (6-mer frequency, TF over GST control) |
| CCCCCT | 1.26 fold enrichment (6-mer frequency, TF over GST control) |
| ACATCC | 2.7 fold enrichment (6-mer frequency, TF over GST control) |
| TTTTGT | 1.33 fold enrichment (6-mer frequency, TF over GST control) |
| ACATAA | 1.1 fold enrichment (6-mer frequency, TF over GST control) |
| TTCTCG | 1.34 fold enrichment (6-mer frequency, TF over GST control) |
| AAATCT | 1.2 fold enrichment (6-mer frequency, TF over GST control) |
| TTCTCC | 1.62 fold enrichment (6-mer frequency, TF over GST control) |
| CTTGCG | 1.41 fold enrichment (6-mer frequency, TF over GST control) |
| ACGTTC | 1.3 fold enrichment (6-mer frequency, TF over GST control) |
| AATTAA | 1.22 fold enrichment (6-mer frequency, TF over GST control) |
| GTTCCT | 1.73 fold enrichment (6-mer frequency, TF over GST control) |
| ACTTAT | 1.41 fold enrichment (6-mer frequency, TF over GST control) |
| AATTTA | 1.19 fold enrichment (6-mer frequency, TF over GST control) |
| CACGAT | 1.32 fold enrichment (6-mer frequency, TF over GST control) |
| CTCTCT | 1.66 fold enrichment (6-mer frequency, TF over GST control) |
| GCCTAC | 1.25 fold enrichment (6-mer frequency, TF over GST control) |
| GCCTCG | 1.3 fold enrichment (6-mer frequency, TF over GST control) |
| AACTAG | 1.12 fold enrichment (6-mer frequency, TF over GST control) |

molecular target: SPI1 (Homo sapiens, UniProt P17947 1-270); assay: as above; details: protein: recombinant; tags: N-terminal GST; dsDNA, one strand shown
Outline: as §1

| Sequence | binding signal |
| --- | --- |
| TTTTCC | 1.75 fold enrichment (6-mer frequency, TF over GST control) |
| CGATTA | 1.09 fold enrichment (6-mer frequency, TF over GST control) |
| TATTTT | 1.35 fold enrichment (6-mer frequency, TF over GST control) |
| TCCTCG | 1.46 fold enrichment (6-mer frequency, TF over GST control) |
| GTTGCT | 1.34 fold enrichment (6-mer frequency, TF over GST control) |
| TCCGCC | 1.48 fold enrichment (6-mer frequency, TF over GST control) |
| TCTCTG | 1.52 fold enrichment (6-mer frequency, TF over GST control) |
| TTTAAC | 1.19 fold enrichment (6-mer frequency, TF over GST control) |
| ATTGCA | 1.19 fold enrichment (6-mer frequency, TF over GST control) |
| ACGTCT | 1.15 fold enrichment (6-mer frequency, TF over GST control) |
| TCTACT | 1.42 fold enrichment (6-mer frequency, TF over GST control) |
| TCATCC | 1.34 fold enrichment (6-mer frequency, TF over GST control) |
| TATCGA | 1.34 fold enrichment (6-mer frequency, TF over GST control) |
| CTACTC | 1.47 fold enrichment (6-mer frequency, TF over GST control) |
| AATTAC | 1.35 fold enrichment (6-mer frequency, TF over GST control) |
| TCTGGC | 1.25 fold enrichment (6-mer frequency, TF over GST control) |
| CCCGAC | 1.29 fold enrichment (6-mer frequency, TF over GST control) |
| CAAGAT | 1.01 fold enrichment (6-mer frequency, TF over GST control) |
| TTAGCA | 1.15 fold enrichment (6-mer frequency, TF over GST control) |
| CATTTG | 1.29 fold enrichment (6-mer frequency, TF over GST control) |

| Sequence | binding signal |
| --- | --- |
| TCTTCT | 1.22 fold enrichment (6-mer frequency, TF over GST control) |
| AATCCT | 1.37 fold enrichment (6-mer frequency, TF over GST control) |
| CCCCCT | 1.19 fold enrichment (6-mer frequency, TF over GST control) |
| ACATCC | 2.5 fold enrichment (6-mer frequency, TF over GST control) |
| TTTTGT | 1.43 fold enrichment (6-mer frequency, TF over GST control) |
| ACATAA | 1.08 fold enrichment (6-mer frequency, TF over GST control) |
| TTCTCG | 1.42 fold enrichment (6-mer frequency, TF over GST control) |
| AAATCT | 1.14 fold enrichment (6-mer frequency, TF over GST control) |
| TTCTCC | 1.63 fold enrichment (6-mer frequency, TF over GST control) |
| CTTGCG | 1.34 fold enrichment (6-mer frequency, TF over GST control) |
| ACGTTC | 1.29 fold enrichment (6-mer frequency, TF over GST control) |
| AATTAA | 1.26 fold enrichment (6-mer frequency, TF over GST control) |
| GTTCCT | 2.34 fold enrichment (6-mer frequency, TF over GST control) |
| ACTTAT | 1.39 fold enrichment (6-mer frequency, TF over GST control) |
| AATTTA | 1.2 fold enrichment (6-mer frequency, TF over GST control) |
| CACGAT | 1.27 fold enrichment (6-mer frequency, TF over GST control) |
| CTCTCT | 1.53 fold enrichment (6-mer frequency, TF over GST control) |
| GCCTAC | 1.18 fold enrichment (6-mer frequency, TF over GST control) |
| GCCTCG | 1.21 fold enrichment (6-mer frequency, TF over GST control) |
| AACTAG | 1.11 fold enrichment (6-mer frequency, TF over GST control) |

molecular target: SPIB (Homo sapiens, UniProt Q01892 1-262); assay: as above; details: protein: recombinant; tags: N-terminal GST; dsDNA, one strand shown
Outline: as §1

SPIB, sequence (Q01892 whole entry): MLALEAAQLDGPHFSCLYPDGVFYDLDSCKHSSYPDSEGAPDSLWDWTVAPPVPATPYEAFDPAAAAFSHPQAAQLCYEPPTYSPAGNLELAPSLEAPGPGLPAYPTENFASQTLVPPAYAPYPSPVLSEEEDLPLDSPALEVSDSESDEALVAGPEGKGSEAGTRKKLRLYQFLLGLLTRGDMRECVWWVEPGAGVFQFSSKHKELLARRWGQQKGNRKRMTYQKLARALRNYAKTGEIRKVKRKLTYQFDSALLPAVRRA

| Sequence | binding signal |
| --- | --- |
| TTTTCC | 1.79 fold enrichment (6-mer frequency, TF over GST control) |
| CGATTA | 1.13 fold enrichment (6-mer frequency, TF over GST control) |
| TATTTT | 1.32 fold enrichment (6-mer frequency, TF over GST control) |
| TCCTCG | 1.32 fold enrichment (6-mer frequency, TF over GST control) |
| GTTGCT | 1.28 fold enrichment (6-mer frequency, TF over GST control) |
| TCCGCC | 1.54 fold enrichment (6-mer frequency, TF over GST control) |
| TCTCTG | 1.5 fold enrichment (6-mer frequency, TF over GST control) |
| TTTAAC | 1.14 fold enrichment (6-mer frequency, TF over GST control) |
| ATTGCA | 1.17 fold enrichment (6-mer frequency, TF over GST control) |
| ACGTCT | 1.35 fold enrichment (6-mer frequency, TF over GST control) |
| TCTACT | 1.42 fold enrichment (6-mer frequency, TF over GST control) |
| TCATCC | 1.34 fold enrichment (6-mer frequency, TF over GST control) |
| TATCGA | 1.25 fold enrichment (6-mer frequency, TF over GST control) |
| CTACTC | 1.59 fold enrichment (6-mer frequency, TF over GST control) |
| AATTAC | 1.35 fold enrichment (6-mer frequency, TF over GST control) |
| TCTGGC | 1.09 fold enrichment (6-mer frequency, TF over GST control) |
| CCCGAC | 1.44 fold enrichment (6-mer frequency, TF over GST control) |
| CAAGAT | 1.01 fold enrichment (6-mer frequency, TF over GST control) |
| TTAGCA | 1.15 fold enrichment (6-mer frequency, TF over GST control) |
| CATTTG | 1.28 fold enrichment (6-mer frequency, TF over GST control) |
